Source: PubChem BioAssay
Lassa entry – inhibitors of Lassa virus binding or entry into cells; Lassa virus pseudotyped entry inhibition, cell-based qHTS; 18,000 compounds, 4.1% hits; Potency, µM (doses to about 49.2 µM), for inactives: at the highest dose activity change, negative = inhibition, usual class: inhibitors
MARV entry inh – inhibitors of Marburg virus binding or entry into cells. 18,000 compounds, 6.5% hits. AID 720532. Potency, µM (doses to about 49.2 µM), for inactives: top-dose activity change, negative = inhibition, usual class: inhibitors. Marburg virus pseudotype entry/binding inhibition, cell-based
Starred values were filed as active, the others as inactive; ? = inconclusive; . = not tested or not shown; ! = not confirmed by another sample; [ ] = another dose, or the depositor's remark. A selection: hits, their analogues and other compounds. The true share with any hit is near 7.1%. Calls come from the whole dose curve; tested in HEK293 cells. % is set by controls: 0 for no effect and ±100 for the full control effect; potency is the fitted concentration of half-maximal effect.

SMILES	Lassa entry	MARV entry inh
CO[C@H]1C[C@H](O[C@H]2[C@H](C)O[C@@H](O[C@@H]3/C(C)=C/C[C@@H]4C[C@@H](C[C@]5(C=C[C@H](C)[C@@H](C6CCCCC6)O5)O4)OC(=O)[C@@H]4C=C(C)[C@@H](O)[C@H]5OC/C(=C\C=C\[C@@H]3C)[C@]54O)C[C@@H]2OC)O[C@@H](C)[C@@H]1O	10µM*	8.91µM*
COc1cc(OC)c2c(-c3cccc(-c4ccc(OC(F)(F)F)cc4)c3)cc(=O)oc2c1	-14.7%	-10.3%
CCn1c(-c2ccccc2F)nc2cc(NC(C)=O)cc(C(=O)N(C)Cc3ccccn3)c21	-5.5%	-5.7%
COc1ccc(CNC(=O)c2cnn(-c3ncc4c(n3)-c3ccccc3CC4)c2C)cc1OC	12.4%	63.2%
CN(C)c1ccc(C(=C2C=CC(=[N+](C)C)C=C2)c2ccccc2)cc1	2.24µM*	1.41µM*!
C[C@H]1CC[C@H]2C(=O)N[C@H](Cc3ccccc3)C(=O)N2[C@H]1c1ccccc1	9.1%[8.59 µM]	-17.3%[8.59 µM]
COc1ccc(C=O)c(OCc2cn(CC(=O)c3ccc(O)cc3)nn2)c1	-4.7%	20.6%
Oc1cccc(O)c1O	-7.9%	?
Cc1ccc(CN2[C@@H](C)[C@@H](c3ccccc3)Oc3c(Cl)cccc3S2(=O)=O)cc1	1.8%	?
COc1ccc(CCN(C)CCCN2CCc3cc(OC)c(OC)cc3CC2=O)cc1OC	17.3%	-21.6%
C=CC(C1=CC(=O)C(OC)=C(OC)C1=O)c1ccccc1 (centres undefined)	?	14.1µM*
COC(=O)C1=C(C)NC(C)=C(C(=O)OCCN(C)Cc2ccccc2)C1c1cccc([N+](=O)[O-])c1 (centres undefined)	25.1µM*!	11.2µM*
CC(=O)NCC(=O)NCC1Cc2cc(C)cc(-c3ccccn3)c2O1 (centres undefined)	1.0%	3.4%
CCn1c(-c2nonc2N)nc2c(C#CC(C)(C)O)ncc(OCC3CCNCC3)c21	.	1.77µM*
COC1=C2C[C@@H](C)C[C@H](OC)[C@H](O)[C@@H](C)/C=C(\C)[C@H](OC(N)=O)[C@@H](OC)/C=C\C=C(/C)C(=O)NC(=CC1=O)C2=O	17.8µM*	15.8µM*
COC(=O)C1CCCCN1Cc1ccc2c(c1)CN(C(=O)c1cc(C)nc3cc(F)ccc13)CCO2 (centres undefined)	-6.4%	-14.5%
COc1cc(OC)c2nc(-c3cc4c(c(OC)c3)OCCN(C(=O)CC3NC(=O)c5ccccc53)C4)cc(C)c2c1 (centres undefined)	-34.8%	-4.2%
CCCCCC(=O)N1C[C@@H](O)[C@H](n2cc(COC(=O)c3ccccc3)nn2)C[C@H]1c1ccc(Cl)cc1	-17.7%	?
CCCCCCCCCC(=O)O[C@H]1CC[C@H]2[C@@H]3CCC4=CC(=O)CC[C@]4(C)[C@H]3CC[C@]12C	-9.2%	18.6%
C[C@@H]1CNCCN1S(=O)(=O)c1cccc2cnccc12	4.6%	-25.1%
O=C1C[C@@H](c2ccc(O)c(O)c2)Oc2c1ccc(O[C@@H]1O[C@H](CO)[C@@H](O)[C@H](O)[C@H]1O)c2O	-0.6%	?
CC(C)(Cc1c[nH]c2ccccc12)NCC(O)COc1ccccc1C#N (centres undefined)	?	7.94µM*
O=C(C[C@H]1C(=O)N(Cc2cccnc2)C[C@@H]1c1ccc(Br)cc1)Nc1ccc(Br)cc1	-27.4%	-23.8%
C=C(C)[C@]12C[C@@H](C)[C@@]34OC(Cc5ccccc5)(O[C@@H]1[C@@H]3C=C(COC(=O)Cc1cc(OC)c(O)cc1I)C[C@]1(O)C(=O)C(C)=C[C@@H]41)O2	20µM*	14.1µM*
COc1ccc2c(c1)O[C@@H](c1ccc3c(c1)OCO3)[C@H](OC(=O)NS(=O)(=O)c1ccc(C)cc1)C2=O	22.4%	50.6%
SMILES	Lassa entry	MARV entry inh
COc1ccccc1N1CCN(c2nc(CNC(=O)C3CC34CCCC4)nc3ccccc23)CC1 (centres undefined)	31.6µM*	?
CC[C@@]1([C@@H]2O[C@@H]([C@H]3O[C@@](O)(CO)[C@H](C)C[C@@H]3C)C[C@@H]2C)CC[C@@H]([C@]2(C)CCC3(C[C@H](O)[C@@H](C)[C@@H]([C@@H](C)[C@@H](OC)[C@H](C)C(=O)O)O3)O2)O1 (some centres undefined)	0.562µM*	0.316µM*
Cc1cccc(C(C)c2cnc[nH]2)c1C (centres undefined)	12.6%	-3.0%
COc1cc2c(cc1O)C[C@H]1c3c(cc(O)c(OC)c3-2)CCN1C	15.1%[17.8 µM]	20.3%[17.8 µM]
COC(=O)c1cn([C@@H]2C[C@@H](C(=O)Nc3cccc(SC)c3)N(C3CCCCCC3)C2)nn1	-6.4%	-10.5%
CC(=O)N[C@H]1CSSC[C@@H](C(=O)N2CCC[C@H]2C(=O)N2CCC[C@H]2C(=O)N[C@@H](CCCCN)C(=O)N[C@@H](CC(=O)O)C(N)=O)NC(=O)CNC(=O)[C@H](Cc2c[nH]c3ccccc23)NC(=O)[C@H](CCCNC(=N)N)NC(=O)[C@@H](Cc2ccc3ccccc3c2)NC(=O)[C@H](Cc2cnc[nH]2)NC(=O)[C@H](CCC(=O)O)NC1=O	-6.0%	13.9%
CNC(=O)[C@H](Cc1c[nH]c2ccccc12)NC(=O)[C@@H](CC(=O)NO)CC(C)C	?	-23.6%
CN(C)CCc1cc2c(c3c1ccc1ccccc13)OCO2	?	12.6µM*
CC(C)[C@@H](CC(=O)N[C@@H]1CCCC[C@H]1C(=O)N[C@H](CC(=O)N[C@@H](CCC(=O)O)CC(=O)O)Cc1ccccc1)NC(=O)C[C@H](Cc1c[nH]c2ccccc12)NC(=O)[C@@H]1CNCC[C@H]1N	-0.2%	4.4%
COc1cccc(CO[C@H]2C=C[C@@H](c3ccccc3)O[C@H]2CO)c1	-25.8%[8.59 µM]	-7.5%[8.59 µM]
CC(=O)C1=C(C)N(CCC=Cc2ccccc2)C(=O)NC1c1ccccc1 (centres undefined)	-10.8%[8.59 µM]	?
COc1ccc(-c2nn3ncccc3c2-c2ccnc(Nc3cccc(C(F)(F)F)c3)n2)cc1	?	12.5µM*
CN1C[C@H](CNC(=O)OCc2ccccc2)C[C@@H]2c3cccc4c3c(cn4C)C[C@H]21	?	14.1µM*!
CCN(CC)CC1CCN(c2ncc3ncnc(Nc4ccc(F)c(Cl)c4)c3n2)CC1	?	3.55µM*
COc1cc(OC)c2c(-c3ccccc3)cc(=O)oc2c1C(CCN1CCOCC1)c1ccc2c(c1)OCO2 (centres undefined)	?	10µM*
O=C(Cn1cccn1)N1CCOc2c(cc(-c3ncc(C(F)(F)F)cc3Cl)cc2OCC2CCCO2)C1 (centres undefined)	-12.4%	-2.3%
Cc1cnc(-n2ncc(C(=O)NCC3COCCO3)c2C2CC2)nc1-c1cccs1 (centres undefined)	59.8%	50.0%
C[C@@H]1COc2cccc(N3CCCC3)c2S(=O)(=O)N1	0.3%	52.1%
CC(C)[C@@H]1NC(=O)[C@@H]2CSCCS(=O)(=O)N2C1=O	.	7.3%
COC(=O)[C@H](COC(C)(C)C)NC(=O)O[C@@H]1Cc2cc(OC)ccc2O[C@H]1c1cccc(OC)c1	-3.7%	-5.8%
N[C@@]1(C(=O)O)CN[C@@H](C(=O)O)C1	-4.5%	28.2µM*
CN(C)c1ccc(-c2nc(N(C)C)c3ccccc3n2)cc1	-7.3%	11.2µM*
CC[C@@]1([C@@H]2O[C@@H]([C@H]3O[C@@](O)(CO)[C@H](C)C[C@@H]3C)C[C@@H]2C)CC[C@H]([C@]2(C)CC[C@]3(C[C@H](O)[C@@H](C)[C@@H]([C@@H](C)[C@@H](OC)C(C)C(=O)O)O3)O2)O1 (some centres undefined)	0.447µM*	0.282µM*
CN(Cc1ccco1)Cc1cc(-c2ccnc3cc(Cl)ccc23)ccc1O	-14.3%	-13.8%
NC1(c2ccc(-c3nc4ccn5c(=O)[nH]nc5c4cc3-c3ccccc3)cc2)CCC1	?	6.31µM*
SMILES	Lassa entry	MARV entry inh
COc1cc(C=O)ccc1O	-4.3%	0.1%
COc1ccc(/C=C/C(=O)CC(=O)/C=C/c2cccc(O)c2OC)cc1O	10µM*	8.91µM*
CC(C)c1onc(-c2c(Cl)cccc2Cl)c1COc1ccc(/C=C/c2cccc(C(=O)O)c2)c(Cl)c1	?	-12.5%
CC(C)CC(NC(=O)CN)C(=O)NC(Cc1ccccc1)C(=O)O (centres undefined)	1.2%	12.9%
C#CCN1C(=O)[C@]2(OC[C@@H]3Cc4ccccc4[C@@H]3C=C2C)c2ccccc21	?	2.7%[8.59 µM]
C[C@@H]1CCC2[C@@H](C)[C@@H](O)O[C@@H]3O[C@@]4(C)CC[C@@H]1[C@@]23OO4 (some centres undefined)	0.631µM*	1.26µM*
C[C@]12CCC(=O)C=C1CC[C@@H]1C2[C@@H](O)C[C@@]2(C)[C@H]1CC[C@]2(O)C(=O)CO (some centres undefined)	-1.0%	10.9%
C[C@@H](C1[C@@H](O)CC2C3C=CC4C[C@@H](O)CC[C@]4(C)[C@H]3CC[C@@]21C)[C@@H]1CCCCN1 (some centres undefined)	5.5%	11.2µM*
CCCCOC(=O)c1ccc(N)cc1	?	4.7%
CNCCCCc1cnc(C)c2[nH]c3ccccc3c12	?	11.2µM*
CC(=O)N1CCC[C@H]1C(=O)NCC1Cc2cc(C)cc(-c3ccc(Cl)cc3)c2O1 (some centres undefined)	-18.5%	-15.7%
